Bioassay records as filed in PubChem BioAssay.
HCMV antiviral = blocks human cytomegalovirus replication; HFF cells, HCMV-luciferase reporter, 72 h; stronger effect = lower value; activity change, negative = inhibition, % at 57.5 µM; 4.5% of 410,000 active; AID 1259415; in the data active = activity change below about -60%; inconclusive = no clear call, values can overlap the other calls; inactive = above about -39%; also: % is scaled to controls: 0 for no effect and ±100 for the full control effect
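Luciferase read-out from HCMV-luciferase-infected HFFs (MOI 1 PFU/cell) 72 h post infection at 37C; compounds added after 16 h cell attachment; activity normalized between buffer-only basal and Salinomycin (10uM) inhibitor controls.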
Shiga toxin inh = blocks Shiga toxin action in Vero cells; Vero cells, Shiga toxin protein synthesis inhibition reporter; inhibition, % at 38.7 µM; 9.2% of 290,000 active; AID 2315; in the data active = inhibition mostly above about 28%, no sharp cut-off; inactive = mostly below about 43%; also: 0% is about no effect
Pf growth 48h = inhibits P. falciparum growth in the first generation, 48 h. 5.9% of 310,000 active. Potency, µM (titrated, usually from 28.7 µM), inactives show top-dose activity change, negative = inhibition, usual class: inhibitors. P. falciparum luciferase growth in erythrocytes, 48 h. AID 504832; also: potency is read from the fitted curve at half-maximal effect; % is scaled to controls: 0 for no effect and ±100 for the full control effect
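Firefly luciferase activity from engineered P. falciparum reports growth; inhibitors lower the luminescent signal. Cultures contained 2% hematocrit erythrocytes at 0.1% final parasitemia.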
Pf growth 96h = P. falciparum growth inhibition at 96 hour, primary screen for plastid delayed-death inhibitors. P. falciparum luciferase reporter growth, 96 h. Potency, µM (top dose mostly 28.7 µM), for the others: top-dose activity change, negative = inhibition, hits mostly inhibitors. 6.9% of 320,000 active. AID 504834; also: potency is read from the fitted curve at half-maximal effect; % is scaled to controls: 0 for no effect and ±100 for the full control effect
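P. falciparum expressing integrated firefly luciferase, in erythrocytes at 2% hematocrit, 0.05% parasitemia, incubated with compounds 96 h at 37 C, 5% CO2. Growth inhibition read as loss of luminescence; two-generation exposure targets delayed-death apicoplast inhibitors.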
Cycloheximide cs = counter-screen for Shiga toxin inhibitors: cycloheximide protein synthesis inhibition | max response, % | 12% of 300,000 active | cell reporter, cycloheximide protein synthesis inhibition counterscreen; in the data active = max response mostly above about 13%, no sharp cut-off; inactive = mostly below about 14%; also: read at 38.3 µM for the half of the compounds with a filed dose; 0% is about no effect
HCV inh = inhibitors of hepatitis C virus infection; Huh7.5.1 HCVcc-Cre infection, luciferase reporter, 44 h; Potency, µM (doses to about 41.8 µM), for inactives: at the highest dose activity change, negative = inhibition, usual class: inhibitors; 3.4% of 340,000 active; also: potency is read from the fitted curve at half-maximal effect; % is scaled to controls: 0 for no effect and ±100 for the full control effect
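Antiviral activity was scored by luciferase reporter output from cells infected with HCVcc-Cre (~0.5 moi) in presence of compound, 44 h infection period, cells seeded 1,000/well 4 h prior.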
Numbers without * were called inactive; ? = inconclusive; nt = no result given; ! = a repeat was not active; [ ] = remark or other dose. An excerpt weighted towards active compounds, which were near 21% of everything screened. Unless noted, calls follow the shape of the dose curve; as a rule, active = well fitted inhibition curve with a large enough effect; inconclusive = small, poorly fitted or top-dose-only effect, or another doubt; inactive = no such curve, though single readings can be large or run the other way.

SMILES | HCMV antiviral | Shiga toxin inh | Pf growth 48h | Pf growth 96h | Cycloheximide cs | HCV inh
CCNC(=O)NC(=O)C(C)Sc1nnc(COc2ccccc2Cl)o1 (configuration not stated) | 17 | 28 | nt | ? | 15* | 11%
O=C(C[n+]1ccccn1)c1ccccc1 | 54 | 40* | 10% | ? | 15* | -4%
COCCn1c(=N)c(C(=O)NC2CCCC2)cc2c(=O)n3cc(C)ccc3nc21 | -26 | nt | nt | nt | nt | nt
CCc1ccc2nc3nc(C)cc(C)c3c(N)c2c1 | -12 | 91* | ? | 1.7µM* | 20* | ?
CCn1cc(Br)c(C(=O)Nc2cccc(Cl)c2)n1 | 26 | 73* | 22% | -16% | 18* | ?
O=C(C1CCC(=O)N(C2CC2)C1)N1CCC(Oc2cccc(C(F)(F)F)c2)CC1 (configuration not stated) | ? | 17 | ? | 37% | 24* | ?
Cc1nn(CC(=O)NCC(C)c2ccccc2)c(=O)c2cc(-c3ccccc3)nn12 (configuration not stated) | -30 | -9 | 6% | 16% | -7 | -14%
CCOC(=O)c1c(C)oc2ncnc(Nc3ccc(OC)cc3OC)c12 | 12 | nt | nt | nt | nt | nt
O=[N+]([O-])c1ccc(Sc2n[nH]c(-c3ccccc3)n2)nc1 | -23 | 44 | 31% | 31% | 41* | 12%
C=CCSc1ncccc1C(=O)NCCc1ccccc1 | 21 | 37 | 29% | 7% | 7 | 11%
Cc1ccccc1S(=O)(=O)N1[C@@H](c2ccccc2)C(C(=O)O)=CC[C@H]1c1ccc(Cl)cc1 | -99* | nt | ? | 47% | nt | 4%
CCCn1c(NCc2cc(OC)ccc2OC)nc2ccccc21 | 47 | 53 | ? | nt | 27* | ?
Cc1cc(C)nc(/N=C(\N)N(Cc2ccccc2)Cc2ccccc2)n1 | -4 | -2 | ? | 10µM* | -5 | ?
C/C(=N\NC(=O)c1ccccc1C)c1ccc(NC(=O)c2cccs2)cc1 | 6 | 114* | 61% | 218% | 46* | ?
COc1ccc(N(CC(=O)Nc2ccc(C(C)C)cc2)S(=O)(=O)c2c(C)noc2C)cc1 | ? | -5 | ? | 8% | 10 | 10%
Cc1ccccc1NS(=O)(=O)c1ccc(C(=O)NNC(=O)c2ccccc2O)cc1 | -34 | nt | ? | -5% | nt | ?
Cc1cccc(N2C(=O)N3[C@H](c4ccc(Br)cc4)[C@@H]4C(=O)N(C(C)(C)C)C(=O)[C@@H]4[C@]3(C)C2=O)c1 | 10 | -5 | ? | ? | -1 | 11%
CC/C(=N\NC(=O)Nc1ccccc1)c1c(O)n(Cc2ccccc2)c(=O)[nH]c1=O | 110 | 105* | -1% | 31% | 35* | 17%
CC(=O)N1CCc2cc(S(=O)(=O)NCC(=O)NCc3ccc(Cl)cc3)ccc21 | 0 | -3 | ? | 20% | -1 | 4%
O=C(NCC(c1cccs1)N1CCOCC1)c1cn(-c2ccccc2)nc1-c1ccccc1 (configuration not stated) | -9 | nt | ? | 13µM* | nt | ?
COc1ccc(C)cc1Nc1nc(-c2ccccc2O)nc2ccccc12 | 32 | -7 | ? | ? | -3 | ?
COc1cccc(Cn2cccc(NC(=O)Nc3ccc(C#N)cc3)c2=O)c1 | -66* | -2 | -8% | ? | 8 | 4µM*
CC(=O)Nc1ccc(N2CCOCC2)c(Cl)c1 | 5 | 76 | 4% | 4% | -1 | 14%
O=C(Nc1ccc2nn(-c3ccccc3)nc2c1)c1cccs1 | 3 | 73* | ? | 9% | 35* | -13%
COc1ccc(-c2cnc(N)nc2-c2ccc(OC)cc2)cc1 | -4 | 2 | -20% | -19% | -2 | ?
SMILES | HCMV antiviral | Shiga toxin inh | Pf growth 48h | Pf growth 96h | Cycloheximide cs | HCV inh
CN(C)Cc1c(O)ccc2occ(C(=O)c3ccccc3)c12 | 41 | 65* | -11% | nt | 25* | -5%
CC1=C(C(N)=O)C(c2ccccc2F)n2nc(CCCO)nc2N1 (configuration not stated) | nt | -4 | -6% | -27% | -5 | 17%
COc1ccc(NC(=O)Cc2ccccc2)cn1 | -30 | 47 | 33% | 5.2µM* | 0 | 16%
CCn1cc(C(=O)NCCCN(CC(C)C)CC(C)C)c(=O)c2cc(S(=O)(=O)N3CCc4ccccc4C3)ccc21 | -2 | nt | nt | nt | nt | nt
COc1cc(N)c(Cl)cc1C(=O)OCC(=O)Nc1cccnc1Cl | -24 | nt | 2% | 25% | nt | 0%
Cc1cccc(NC(=O)c2ccc(N3CCOCC3)c([N+](=O)[O-])c2)n1 | ? | 72* | 54% | 0% | 38* | ?
COc1ccccc1C(=O)Nc1nc2ccccc2[nH]1 | -76* | -28 | -72% | -61% | -11 | -4%
COc1cc(Cl)c(C)cc1NC(=O)CC1Oc2ccccc2NC1=O (configuration not stated) | 43 | nt | nt | nt | nt | nt
CCOC(=O)C1CCN(CCC(=O)Nc2ccc(OC)cc2)CC1 | 10 | nt | nt | nt | nt | nt
CCC(=O)Nc1cccc(-c2nnc(-c3cccc(NC(=O)CC)c3)o2)c1 | 28 | -7 | 5.2µM* | 1.2µM* | 12 | ?
CC(=O)c1cccc(NC(=O)CCc2nc3cccnc3n2Cc2cccs2)c1 | -33 | nt | nt | nt | nt | nt
COc1cccc(NC(=O)N2CCC(NC(=O)C(Cc3ccccc3F)NC(C)=O)CC2)c1 (configuration not stated) | -27 | -6 | -3% | 8% | -5 | -2%
O=C(Nc1cccc(/C=C/c2ccccn2)c1)c1cc(Cl)ccn1 | 68 | 43* | 107% | 81% | 29* | 5µM*
Cc1ccc(/C=N/NC(=O)CSc2nc3ccccc3s2)o1 | ? | 25 | 20% | 32% | 12* | 35%
CC(C)C(=O)NC(=S)NCC(=O)c1ccccc1 | 1 | 26 | 49% | ? | 29* | 1%
COc1cccc(-c2cc(C(=O)N3C(C)CCCC3C)no2)c1 (configuration not stated) | 115 | 72* | nt | 8% | 100* | -2%
O=C(Nc1cccc(S(=O)(=O)N2CCCC2)c1)C1CCCN1C(=O)c1cccs1 (configuration not stated) | -36 | -2 | ? | -14% | -2 | ?
O=C(Nc1ccc(N2CCOCC2)c(Cl)c1)c1ccc(-n2cnnc2)cc1Cl | -15 | -6 | -11% | 17% | -1 | 9%
CC(=O)Nc1cccc(/C(C)=N/NC(=O)c2ccc(NS(=O)(=O)c3cccs3)cc2)c1 | -37 | 14 | 22% | 23% | -2 | -3%
Cc1sc2ncnc(SC(C)C(=O)N3c4ccccc4Sc4ccccc43)c2c1C (configuration not stated) | ? | 13 | 1.7µM* | 7.4µM* | -2 | ?
COc1ccc(NC(=O)C#Cc2ccccc2)cc1OC | -88* | 39 | ? | 8% | 13* | ?
Cc1nc(Nc2cccc(O)c2)c2oc3ccccc3c2n1 | 78 | 52* | -19%[0.00184 µM] | -18% | 42* | 13µM*
CC(C)(C)n1nc2c(c1NC(=O)Cc1cccs1)CSC2 | nt | 3 | nt | 21% | -7 | nt
CCOC(=O)N1CCN(C(=O)CSc2nnc(-c3cc(OC)ccc3OC)o2)CC1 | 11 | 14 | ? | 0% | -2 | 10µM*!
